# Results as given in PubChem BioAssay (NCATS).
# Results filed as inconclusive are left out. Unmarked numbers belong to inactive results. Activity calls are given as the source filed them. Calls follow the shape of the dose curve; as a rule, active = well fitted inhibition curve with a large enough effect; inconclusive = small, poorly fitted or top-dose-only effect; inactive = flat fitted curve, though single readings scatter.
# System: HEK293
# Experiment: Cytotoxic Profiling of Annotated Libraries Using Quantitative High-Throughput Screening (AID 1296008); also: nearly all actives have a fitted effect of over 60% in size
# Settings: Five cell lines viability, CellTiter-Glo ATP luminescence, 48-72 h; max response: active compounds read low
# Outline: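 Cells exposed to compounds for 48 or 72 hr at 37 degrees Celsius. Viability read as ATP-coupled luminescence with CellTiter-Glo after 10 min at room temperature.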
# % is scaled to controls: 0 for no effect and ±100 for the full control effect; potency is read from the fitted curve at half-maximal effect.
SMILES,Potency,max response [%]
COc1c(C)cnc(Cn2cc(C#CCC(C)(C)O)c3c(Cl)nc(N)nc32)c1C,0.0517 µM (active),
COC(=O)N1CCC(n2ncc3c(N4CCOCC4)nc(-c4ccc(NC(=O)NC5CC5)cc4)nc32)CC1,0.291 µM (active),
CCCCC1CCN(CCCN2C(=O)CCc3ccccc32)CC1,18.4 µM (active),
N#Cc1ccnc(Nc2cc(C3CCN(C4COC4)CC3)cc(N3CCC(F)(F)C3)n2)c1,8.31 µM (active),
CC1(C(=O)Nc2ccc(F)nc2)CCCN1c1nc(Nc2cc(C3CC3)[nH]n2)c2cccn2n1 (stereo not given),5.17 µM (active),
C=C1C(=O)O[C@@H]2C[C@H](C)[C@@H]3CC(=O)C(C)=C3C[C@H]12,8.2 µM (active),
CN1CCC(NC(=O)c2cc(-c3c(O)cc(O)cc3Oc3ccc([N+](=O)[O-])cc3)on2)CC1,0.206 µM (active),
COC(C)(C)CCn1nc(Nc2c(C)cccc2C)c2cnc(Nc3ccc(OCCN4CCCC4)c(F)c3)nc21,7.31 µM (active),
Cc1nnc(C[C@@H]2C=C(c3ccc(Cl)cc3)c3ccccc3-n3c(C)nnc32)o1,1.16 µM (active),
Cc1cc(-c2nc(-c3ccc(OC(F)(F)F)cc3)no2)nn1Cc1ccnc(N2CCN(C3CC3)CC2)c1,0.0065 µM (active),
COC1CC/C=C(\C)C(=O)Nc2cc(O)cc(c2)CC(C)CC(OC)C(O)C(C)/C=C(\C)C1OC(N)=O (stereo not given),2.52 µM (active),
CC(C)NCCCn1c(Sc2cc3c(cc2I)OCO3)nc2c(N)ncnc21,0.184 µM (active),
CCOC(=O)c1cnc2ccc(-c3cncc(NS(=O)(=O)c4ccccc4)c3)cn12,1.03 µM (active),
CCNC(=O)Nc1ccc(-c2nc3c(c(N4CCOCC4C)n2)CCN(C2COC2)C3)cc1 (stereo not given),1.46 µM (active),
CN1C(=O)c2sccc2N(C)c2nc(Nc3ccc(S(N)(=O)=O)cc3)ncc21,11.7 µM (active),
CN1CCN(Cc2ccc(NC(=O)Cc3ccc(Oc4cc(NC(=O)C5CC5)ncn4)cc3)cc2C(F)(F)F)CC1,,-105
CCc1c[nH]c2ncnc(N3CC[C@](N)(CNC(=O)c4ccc(F)cc4F)C3)c12,1.16 µM (active),
COc1ccc(C[C@H]2COC(=O)[C@@H]2Cc2ccc(O[C@@H]3O[C@H](CO)[C@@H](O)[C@H](O)[C@H]3O)c(OC)c2)cc1OC,1.78 µM (active),
C=CC(=O)Nc1cccc(Nc2nc(Nc3ccc(NC4CN(CCF)C4)cc3OC)ncc2C(F)(F)F)c1,8.2 µM (active),
CC1CC(=O)C2=C(C1)C1OC1C1(O)C2C(=O)c2cccc(O)c2C1O (stereo not given),,-91.9

SMILES,Potency,max response [%]
CCc1cc(C(N)=O)ccc1-n1nc(C(C)C)c2c(-n3cnc(-c4cnn(C)c4)c3)ccnc21,,-117
O=C1C(Cc2ccc(O)cc2)N2C(=O)CCN(C(=O)NCc3ccccc3)C2CN1Cc1cccc2ccccc12 (stereo not given),4.11 µM (active),
CC[C@@H](C)Nc1cc(C(=O)NC2CC3CCC(C2)N3c2ccc(C(=O)C3CC3)cn2)c(C)cc1C(N)=O (stereo not given in full),0.13 µM (active),
Cn1c(=O)c2c(ncn2Cc2ccc(C(C)(C)C)cc2)n(C)c1=O,1.64 µM (active),
O=c1cc(NCCCN[C@@H]2CCOc3c(Br)cc(Br)cc32)[nH]c2ccsc12,5.8 µM (active),
C/C1=C/CCC2=CC(OC2=O)C(C)(C)/C=C/C1=O (stereo not given),1.3 µM (active),
CCCC1(CCC)CCC2(CCN(CCCN(CC)CC)C2)CC1,1.84 µM (active),
CC[C@@H](C)Nc1cc(C(=O)NC2CC3CC[C@@H](C2)N3c2ccc(C(=O)C3CC3)cn2)c(C)cc1C(N)=O (stereo not given in full),0.0517 µM (active),
Cc1nc(-c2cn3c(n2)-c2ccc(-c4cnn(C(C)(C)C(N)=O)c4)cc2OCC3)n(C(C)C)n1,6.51 µM (active),
CC(C)(C)c1ccc(C(=O)Nc2cc(Cl)c(Br)cc2C(=O)O)cc1,23.1 µM (active),
C/C1=C\[C@@H](C)C[C@@H](C)[C@@H](Cc2cnco2)OC(=O)/C(C)=C/[C@@H](C)C[C@@H](C)[C@@H](Cc2cnco2)OC1=O,0.632 µM (active),
COC1=CC(=O)C[C@@H](C)[C@@]12Oc1c(Cl)c(OC)cc(OC)c1C2=O,,-102
Cc1ccccc1C(C(=O)NC1CCCCC1)N(C(=O)Cn1cnc2ccccc21)c1cccc(F)c1 (stereo not given),16.4 µM (active),
CS(=O)(=O)c1ccc(Oc2cc(F)cc(C#N)c2)c2c1[C@H](O)C(F)(F)C2,,1.03
O=C(Cc1cccc(OC(F)(F)F)c1)Nc1ccc(CCCCc2nnc(NC(=O)Cc3ccccn3)s2)nn1,16.6 µM (active),
C#CCCCn1cc(-c2cccc3c2N[C@H](C)CC(=O)N3)cn1,,-13.5
COc1cc(N2CCC(N3CCN(C)CC3)CC2)ccc1Nc1ncc(Cl)c(Nc2ccccc2P(C)(C)=O)n1,5.8 µM (active),
COc1cc(O)cc(OC2OC(CO)C(O)C(O)C2O)c1 (stereo not given),,0.556
CC(C)C[C@@H]1NC(=O)[C@@H](Cc2ccccc2)NC(=O)C(CCCCCC(=O)C2CO2)NC(=O)[C@@H]2CCCCN2C1=O (stereo not given in full),2.82 µM (active),
COc1cc(N2CCC(O)CC2)ccc1Nc1nc(Nc2ccccc2S(=O)(=O)C(C)C)c2[nH]cnc2n1,5.8 µM (active),
